The panel holds about 83,000 compounds, 20% with a hit somewhere; the sample as a whole holds those more often.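 Negative percent growth values reflect cell death: -40 means 40% of the cells present at the start died, and -100 means all died.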 A number with no mark means an inactive call. Calls of active or inactive are those of the source. Rule for the calls: active = growth percent below 10; inactive = the rest.
Assays:
Experiment in all cases: NCI-60 one-dose screen, 48 h (100 = growth as untreated, 0 = no growth, -100 = all killed)
Conditions in all cases: 10 µM unless noted
DU-145 prostate = test system: DU-145 prostate
K-562 leukemia = test system: K-562 leukemia
MALME-3M melanoma = test system: MALME-3M melanoma
MDA-MB-231 breast = test system: MDA-MB-231 breast
RXF 393 renal = test system: RXF 393 renal
SF-268 CNS = test system: SF-268 CNS
SF-295 CNS = test system: SF-295 CNS
SF-539 CNS = test system: SF-539 CNS
UACC-257 melanoma = test system: UACC-257 melanoma
M14 melanoma = test system: M14 melanoma

SMILES | growth (DU-145 prostate) | growth (K-562 leukemia) | growth (MALME-3M melanoma) | growth (MDA-MB-231 breast) | growth (RXF 393 renal) | growth (SF-268 CNS) | growth (SF-295 CNS) | growth (SF-539 CNS) | growth (UACC-257 melanoma) [%] | growth (M14 melanoma)
COc1cc2c(=O)n(CCN)c3c4cc5c(cc4ccc3c2cc1OC)OCO5 | -83.2% (active) | -55% (active) | -72.3% (active) | -81.7% (active) | -76.8% (active) | -59.6% (active) | 25% | -75.9% (active) | 33.8 | -50.8% (active)
COc1ccc(OC)c(-c2cc(-c3ccc(Cl)cc3)c3c(N)c(C(=O)c4ccc(Cl)cc4)sc3n2)c1 | 107% | 118% | 89.7% | 90.4% | 115% | 100% | 99.2% | 101% | 98.2 | 102%
CNC(=O)c1cncc(Cn2nc(C)c(NC(=O)c3ccc(COc4ccc(C(F)(F)F)cc4C)cc3)c2C)c1 | 67% | 37% | 73.8% | 78.2% | 83.7% | 70.8% | 40.4% | 80.7% | 18.4 | 73.3%
O=C(C[n+]1cccc2ccccc21)c1ccc(O)c(O)c1 | 84.8% | 28.5% | 53.9% | 59.1% | 49.6% | 84.7% | 105% | 91.2% | 78.1 | -83.4% (active)
CCN(CC)c1ccc(/C=N/NC(=O)CSc2nc3ccccc3c(=O)n2CCc2ccc(S(N)(=O)=O)cc2)c(O)c1 | 31% | 7.07% (active) | 44.3% | 26% | 44.1% | 32.5% | 38.6% | 22.7% | 16.7 | 31.1%
COc1ccccc1/C(C)=N/NC(=O)CSc1nc2ccccc2c(=O)n1Cc1ccc(S(N)(=O)=O)cc1 | 108% | 98.2% | 103% | 96.6% | 95.9% | 89.2% | 93.9% | 94.4% | 95.4 | 108%
Cc1ccc(/C=C(/C#N)n2nnc3cccc(F)c32)cc1 | -24.9% (active) | 6.48% (active) | 36.3% | -38.5% (active) | -51.4% (active) | 21.2% | 16.2% | -48.1% (active) | 52.8 | -13.6% (active)
CN1CCC(=C(c2ccccc2)c2ccccc2)C(c2ccccc2)C1 (stereo not given) | 104% | 106% | 104% | 94.8% | 88% | 97.8% | 99.3% | 101% | 105 | 112%
O=C1Nc2cc(-c3cccc(O)c3)ccc2/C1=C/c1ccc[nH]1 | 33.8% | 5.66% (active) | 16.1% | -15.8% (active) | -39.8% (active) | 15.4% | 19.3% | -48.7% (active) | 46 | 16.9%
COc1ccc(/C=N/NC(=O)c2cnn3c2NC(c2ccccc2)C3)cc1OC (stereo not given) | 81.1% | 24.1% | 76.4% | 66% | 78.2% | 73.7% | 36.3% | 63.4% | 77.9 | 45.5%
C=C1C(=O)O[C@H]2[C@H]1CC/C(COC(=O)NCCc1c[nH]c3ccc(OC)cc13)=C\CC[C@@]1(C)O[C@@H]21 | 10.6% | 3.56% (active) | -37.2% (active) | 39.1% | -81.7% (active) | 60.1% | 86.2% | -24.7% (active) | 30.6 | 14.1%
O=S(=O)(NCCNc1nccc(-c2c(-c3cccc(F)c3)nc3sccn23)n1)c1ccc(Br)cc1 | 52.5% | 38.7% | 71.1% | 69.7% | 72.7% | 53% | 58.7% | 76.4% | 82 | 52.3%
CCOC(=O)c1nc2c3ccccc3ccn2c1C(=O)OCC | 92.1% | 99.1% | 103% | 98.2% | 103% | 89% | 104% | 99.9% | 126 | 121%
CC1=C(C(=O)/C=C/c2c[nH]c3ccccc23)C(c2ccccc2)NC(=S)N1 (stereo not given) | 113% | 90.1% | 97.7% | 85.3% | 105% | 92.7% | 97.6% | 98.2% | 102 | 94.4%
C/C(=N\NC(=O)CSc1nc2ccccc2c(=O)n1CCc1ccc(S(N)(=O)=O)cc1)c1ccccn1 | 44.1% | 25.2% | 36.5% | 27.4% | 52.8% | 34.3% | 13.4% | 29.8% | 45.9 | 17.6%
Cc1ccc(-c2[nH][nH]c(=O)c2-c2nc3ccccc3s2)cc1 | 111% | 100% | 96.5% | 99.1% | 101% | 103% | 101% | 100% | 104 | 98.1%
C=C(C)[C@@H]1CC[C@]2(C(=O)N3CCN(C)CC3)CC[C@]3(C)[C@H](CC[C@@H]4[C@@]5(C)C/C(=C/c6cccnc6)C(=O)C(C)(C)[C@@H]5CC[C@]43C)[C@@H]12 | 74% | 21.9% | 71.4% | 74.9% | 52.2% | 72.7% | 87.3% | 74.5% | 66.6 | 69.5%
CC1=C(C(=O)/C=C/c2ccc(N(C)C)cc2)C(c2ccccc2)NC(=S)N1 (stereo not given) | 107% | 92.1% | 108% | 100% | 107% | 97.8% | 110% | 97.1% | 99.7 | 101%
CCOC(=O)Nc1ccc(-c2ccc3c(c2)NC(=O)/C3=C\c2ccc[nH]2)cc1 | 110% | 92.3% | 110% | 69.3% | 112% | 100% | 101% | 94% | 113 | 103%
COc1cc(C2=C(c3cn(C)c4ccccc34)COC2=O)cc(OC)c1OC | 19.9% | 6.17% (active) | 44.5% | 22.5% | -21% (active) | 25.8% | -5.22% (active) | -19.7% (active) | 67.4 | -13.9% (active)
N#Cc1cc(-c2nc3ccccc3s2)c(=O)n(NS(=O)(=O)c2ccccc2)c1N | 116% | 104% | 112% | 91% | 113% | 97.4% | 111% | 100% | 111 | 107%
COc1ccc(C(=O)C2C(C#N)C(C#N)C3c4ccccc4C=CN23)cc1 (stereo not given) | 103% | 73.1% | 92.1% | 79.2% | 77.9% | 91% | 95.8% | 95.4% | 85.7 | 96.2%
O=S(=O)(NCCNc1nccc(-c2c(-c3cccc(O)c3)nc3occn23)n1)c1ccc(C(F)(F)F)cc1 | 108% | 97.2% | 7.76% (active) | 90.7% | 101% | 97.3% | 107% | 114% | 61.1 | 38.9%
